Assay outcomes as filed in PubChem BioAssay.
Only some compounds are listed: those with a hit (about 1.2% of all), similar ones and a draw of the others.
gsp agonist: activates gsp, the McCune-Albright syndrome mutation; gsp mutant cells, cAMP HTRF, 30 min; Potency, µM (series often up to 76.9 µM), inactives show top-dose activation (cAMP increase), actives largely listed as activators; actives 0.13% (n = 340,000); active = well fitted activation curve with a large enough effect; inconclusive = small, poorly fitted or top-dose-only effect, or another doubt; inactive = no such curve, though single readings can be large or run the other way; cell line not stated here;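 note: phosphodiesterase inhibitor Ro 20-1724 added with compounds to block cAMP breakdown; potency is the fitted concentration of half-maximal effect; nearly all actives have a fitted effect of over 60% in size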
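Cells stably selected in G418 were plated at 2000/well, grown 16-24 hr, then given compounds in DMSO with the PDE inhibitor […] (300 uM solution added) for 30 min at 37C; cAMP was read by HTRF.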
RXFP1 antagonist: antagonists of human relaxin receptor RXFP1. actives 0.59% (n = 350,000). HEK293-RXFP1, relaxin-stimulated cAMP HTRF, 30 min; hits give low values. activity change, negative = inhibition, % at 57.5 µM. Q9HBX9;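 active = activity change of -60% or lower, but not beyond a set lower limit; inconclusive = change between -60% and -40%, or beyond the set limit; inactive = change above -40%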; note: % is set by controls: 0 for no effect and ±100 for the full control effect
Target sequence (Q9HBX9 whole entry, looked up): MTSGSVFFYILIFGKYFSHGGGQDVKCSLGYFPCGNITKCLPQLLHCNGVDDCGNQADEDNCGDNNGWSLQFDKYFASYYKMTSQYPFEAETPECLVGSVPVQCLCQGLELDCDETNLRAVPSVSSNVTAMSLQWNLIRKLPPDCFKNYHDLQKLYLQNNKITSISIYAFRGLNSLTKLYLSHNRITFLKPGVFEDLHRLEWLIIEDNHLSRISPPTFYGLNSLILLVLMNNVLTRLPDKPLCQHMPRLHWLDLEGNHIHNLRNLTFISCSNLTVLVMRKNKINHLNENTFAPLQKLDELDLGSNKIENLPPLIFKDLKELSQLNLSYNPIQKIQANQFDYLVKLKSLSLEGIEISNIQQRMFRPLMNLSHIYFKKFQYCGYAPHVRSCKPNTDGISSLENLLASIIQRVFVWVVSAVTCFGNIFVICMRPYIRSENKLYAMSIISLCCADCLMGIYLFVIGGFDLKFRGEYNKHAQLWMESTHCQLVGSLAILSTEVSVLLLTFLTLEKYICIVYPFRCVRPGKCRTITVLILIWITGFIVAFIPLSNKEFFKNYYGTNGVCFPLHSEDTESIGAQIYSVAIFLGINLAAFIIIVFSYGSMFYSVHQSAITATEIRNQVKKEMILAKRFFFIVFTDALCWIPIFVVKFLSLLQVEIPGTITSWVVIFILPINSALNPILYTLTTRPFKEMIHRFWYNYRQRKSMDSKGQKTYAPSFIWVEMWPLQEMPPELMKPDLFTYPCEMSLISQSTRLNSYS
Akt phos inh: blocks phosphorylation of Akt. Neuro2A IGF-stimulated pAkt S473 HTRF, 20 min; hits give low values. activity change, % for hits at 50 µM. actives 0.32% (n = 360,000). AID 651550; in the data active = activity change below about -80%; inconclusive = mostly about -51% to -80%; note: % is set by controls: 0 for no effect and ±100 for the full control effect
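Single-point screen (50 µM final compound) in Neuro2A cells stimulated 20 min with 6 nM IGF at 37 deg C. After lysis, Ser473-phosphorylated Akt read by HTRF (ex 330 nm, em 615/665 nm) as the 665/615 ratio.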
RXFP1 agonist: activates the human relaxin receptor RXFP1. Q9HBX9. HEK293T-RXFP1 cAMP TR-FRET, 30 min; response scale: percent of porcine relaxin response, buffer zero. Potency, µM (doses to about 57.5 µM), for inactives: top-dose activation, hits mostly activators. actives 0.3% (n = 370,000). AID 2676; active = well fitted activation curve with a large enough effect; inconclusive = small, poorly fitted or top-dose-only effect; note: potency is the fitted concentration of half-maximal effect; % is set by controls: 0 for no effect and ±100 for the full control effect; nearly all actives have a fitted effect of over 60% in size
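cAMP rise read by TR-FRET after 30 min, 37C compound exposure (up to 58 uM) in RXFP1-transfected HEK293 cells with Ro 20174 present. EC50 from Hill-equation fits, with 29 nM porcine relaxin as 100% and buffer as basal.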
gsp antag: antagonists of gsp mutant (McCune-Albright syndrome); gsp-mutant cells, cAMP HTRF, 30 min; Potency, µM (top dose mostly 76.9 µM), for the others: at the highest dose activity change, negative = inhibition, hits mostly inhibitors; actives 0.4% (n = 340,000); AID 624288; calls by dose curve; cell line not stated here;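 note: intracellular cAMP measured with PDE inhibitor Ro 20-1724 present during compound exposure; potency is the fitted concentration of half-maximal effect; % is set by controls: 0 for no effect and ±100 for the full control effect; nearly all actives have a fitted effect of over 65% in size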
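Cells, 2000/well, grown 16–24 h in DMEM 10% FBS with 0.5 mg/ml G418, then compounds plus […] (300 uM addition stock), 30 min at 37C. cAMP read by HTRF (cAMP-d2 and anti-cAMP antibody-K in lysis buffer) after 30 min RT.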
* = called active by the depositor; ! = not confirmed by another sample; [ ] = remark or other dose.

What do the screens show for `CC(=O)N1CCCc2ccc(NC(=O)c3ccc(OC(C)C)cc3)cc21`?
RXFP1 antagonist: -1.1; RXFP1 agonist: 0.4%

How did CCC(NC(=O)Nc1nnc(C(F)(F)F)s1)(C(F)(F)F)C(F)(F)F do in these assays?
gsp agonist: -0.5%; RXFP1 antagonist: -2.1; Akt phos inh: inactive; RXFP1 agonist: 0.9%; gsp antag: 4.47µM*

Results for CCOC(=O)c1c(S(=O)(=O)N2CCC(C(=O)N3CCN(c4cccc(C)c4C)CC3)CC2)c(C)n(C)c1C ?
RXFP1 antagonist: -3.1; RXFP1 agonist: 1.1%

How did O=C(COc1ccccc1)N1CCN(c2nnc(-c3ccccc3)c3ccccc23)CC1 do in these assays?
gsp agonist: -2.8%; RXFP1 antagonist: 27.7; Akt phos inh: inactive; RXFP1 agonist: 2.6%; gsp antag: inconclusive

What do the screens show for `Cc1c(C(=O)N(C)C)sc(NC(=O)c2cc([N+](=O)[O-])cc([N+](=O)[O-])c2)c1C#N`?
gsp agonist: 8.2%; RXFP1 antagonist: -0.8; Akt phos inh: inactive; RXFP1 agonist: -0.5%; gsp antag: 39.8µM*

How did COc1ccc(/C=N/n2cnnc2SCc2ccccc2)cc1 do in these assays?
gsp agonist: -3.5%; RXFP1 antagonist: -23.6; Akt phos inh: -109.9%*; RXFP1 agonist: 0.1%; gsp antag: -8.1%

What do the screens show for `CCOc1ccc(-n2ccnc(SCC(=O)NCc3cccc(OC)c3)c2=O)cc1`?
gsp agonist: 10µM*; RXFP1 antagonist: -16.5; Akt phos inh: inactive; RXFP1 agonist: 4.5%; gsp antag: 3.1%

Results for COc1ccc(-c2nc(C(=O)NCC3CCCO3)cc3c2[nH]c2ccccc23)cc1 (stereo unspecified) ?
Akt phos inh: inactive; RXFP1 agonist: 4.0%; gsp antag: 28.2µM*

What do the screens show for `O=S(=O)(c1cccs1)N1CCN(C/C=C/c2ccccc2)CC1`?
gsp agonist: -31.8%; RXFP1 antagonist: -5.9; Akt phos inh: -118.1%*; RXFP1 agonist: 1.4%; gsp antag: -7.8%

What do the screens show for `Cc1cc(C(=O)NNC(=O)/C=C/c2ccccc2Cl)c(C)o1`?
gsp agonist: 4.7%; RXFP1 antagonist: -3.4; Akt phos inh: inactive; RXFP1 agonist: 1.0%; gsp antag: -15.4%

Results for O=C1/C(=C/c2ccncc2)Oc2cc(OS(=O)(=O)c3ccccc3)ccc21 ?
gsp agonist: -1.2%; RXFP1 antagonist: -82.4*; Akt phos inh: inactive; RXFP1 agonist: -0.2%; gsp antag: -9.1%

What do the screens show for `Cc1ccc(CN(C)c2nc(-c3cccnc3)nc3ccccc23)o1`?
gsp agonist: -22.5%[15.4 µM]; RXFP1 antagonist: -26.8; Akt phos inh: inactive; RXFP1 agonist: 3.4%; gsp antag: -5.9%

Results for CCCCN(C)CCNC(=O)c1ccc2c(=O)n(CCc3ccccc3)c(=O)[nH]c2c1 ?
RXFP1 agonist: -1.7%

Results for Cc1cc(C)c2nc(N3CCCC(C(=O)NCc4ccccc4F)C3)sc2c1 (stereo unspecified) ?
RXFP1 antagonist: -19.7; RXFP1 agonist: 0.5%

Results for Cc1nn(Cc2ccc(F)cc2)c(C)c1NC(=O)c1cnn2c1NC(c1ccccc1)CC2C(F)(F)F (stereo unspecified) ?
gsp agonist: -22.9%; RXFP1 antagonist: -7.4; Akt phos inh: inactive; RXFP1 agonist: 0.2%; gsp antag: 2.3%

Results for C[C@H](NC(=O)N1CCn2c1nc1ccccc12)C(=O)NC1CCCCC1 ?
gsp agonist: -2.6%; RXFP1 antagonist: 18.5; Akt phos inh: inactive; RXFP1 agonist: 3.0%; gsp antag: -5.3%

Results for Cc1ccc2c(c1)c1c(n2CC(O)CNC2CCCC2)CCCC1 (stereo unspecified) ?
gsp agonist: 4.3%; RXFP1 antagonist: -81.5*; Akt phos inh: inactive; RXFP1 agonist: -0.5%; gsp antag: -6.4%

How did CC(C)c1nnc(NC(=O)c2nc(S(=O)(=O)Cc3ccccc3)ncc2Cl)s1 do in these assays?
gsp agonist: -3.1%[15.4 µM]; RXFP1 antagonist: -71.9*!; Akt phos inh: inactive; RXFP1 agonist: -1.3%; gsp antag: 25.1µM*
